The full list was thinned out, with hits kept by preference.
AMPAR-TARP mod = modulators of GluA2-stargazin AMPA receptor complexes, primary screen, cell-based, membrane potential dye. Voltage-dependent calcium channel gamma-2 subunit (Mus musculus) + Glutamate receptor 2 …. HEK293 GluA2+stargazin, membrane potential dye (FDSS), glutamate EC50; hits were called plate by plate, in both directions. calls only at 30 µM. 3.5% of 40,000 active. AID 1259245, 2017;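 active = any of four per-well response measures lying three or more SD from its plate-wide compound average, in either direction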
GIRK2 act = activators of NPY4-receptor-primed GIRK2 channels, summary, cell-based, HEK293, thallium flux | HEK293 GIRK2/NPY4 cells, thallium flux fluorescence | activation (% efficacy), % for hits at 75 µM | 34,000 tested, under 10 active | AID 1259324, 2017;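 active = primary screen hit, no activity in plain HEK293 cells, and in GIRK2-only cells above 5% efficacy rising with concentration; inactive = the rest, including fluorescent compounds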;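 also: efficacy is normalized control-subtracted fluorescence 15 s after thallium addition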
Active calls of the source: *.

For CN1CCN(c2nc(N3CCOCC3)c3ccccc3n2)CC1 the results were AMPAR-TARP mod active.
`CC(C)CCn1c(C2CC(=O)N(Cc3ccc(F)cc3)C2)nc2ccccc21` (stereo unspecified) gave AMPAR-TARP mod inactive.
For COc1cn(CC(=O)Nc2ccc(C(C)=O)cc2)c(CSc2nccn2C)cc1=O the results were AMPAR-TARP mod inactive and GIRK2 act inactive.
`CCc1ccc(S(=O)(=O)Nc2ccc3c(c2)N(C(=O)C(C)(C)C)CC3)s1` gave AMPAR-TARP mod active and GIRK2 act inactive.
COc1ccc(Cl)cc1NC(=O)Nc1ccc(CN2CCN(C)CC2)cc1 was read as AMPAR-TARP mod inactive and GIRK2 act 14%*.
Screening CC(C)(C)C(=O)N1CCc2ccc(NC(=O)Cc3ccc(Cl)cc3)cc21 returned GIRK2 act inactive.
Screening COc1cn(CC(=O)Nc2cccc(Cl)c2)c(CSc2nccc(C)n2)cc1=O returned AMPAR-TARP mod inactive and GIRK2 act inactive.
`CCc1ccc(NCc2cc3ccc(OC)cc3n(CC(=O)Nc3ccc(OC)cc3)c2=O)cc1` gave AMPAR-TARP mod active and GIRK2 act inactive.
Screening Cc1cc(NC(=O)c2ccc(N3CCCCC3)nn2)on1 returned AMPAR-TARP mod active and GIRK2 act inactive.
`O=C(Nn1cnc2c(cnn2-c2ccccc2)c1=O)c1cc(Cl)ccc1[N+](=O)[O-]` gave AMPAR-TARP mod inactive and GIRK2 act inactive.
`CCOc1ccc(CC(=O)Nc2nc3c(OC)cc([N+](=O)[O-])cc3s2)cc1` gave AMPAR-TARP mod inactive.
`CCOC(=O)c1sc2cccc(F)c2c1S(=O)(=O)Nc1ccc(OC)c(Cl)c1` gave AMPAR-TARP mod inactive.
For Cc1cccc(Nc2ccc(N3CCN(C(=O)C(C)(C)C)CC3)nn2)n1 the results were GIRK2 act inactive.
COc1ccc(S(=O)(=O)CCC(=O)Nc2cc(C)cc(C)c2)cc1 was read as AMPAR-TARP mod inactive and GIRK2 act inactive.
For CCOCCn1c(=O)c2c(nc(-n3nc(C)cc3C)n2Cc2ccc(F)cc2)n(C)c1=O the results were AMPAR-TARP mod inactive and GIRK2 act inactive.
`COc1ccc(S(=O)(=O)CCCC(=O)Nc2nc3ccc([N+](=O)[O-])cc3s2)cc1` gave AMPAR-TARP mod active and GIRK2 act inactive.
For Fc1ccc(Nc2nnnc3c2cnn3-c2ccccc2)cc1Cl the results were AMPAR-TARP mod inactive and GIRK2 act inactive.
`COc1ccc2c(=O)c(Oc3ccc(C(=O)Nc4ccccc4C(N)=O)cc3)coc2c1` gave AMPAR-TARP mod inactive and GIRK2 act inactive.
Screening Cc1c(Cl)ccc2sc(N(CCCN(C)C)C(=O)c3ccn(C)n3)nc12 returned AMPAR-TARP mod inactive and GIRK2 act inactive.
COc1nn(C)cc1C(=O)Nc1ccc2c(c1)N(C(=O)c1ccco1)CC2 was read as AMPAR-TARP mod active and GIRK2 act inactive.
Cc1cc(=O)oc2cc(OCC(=O)c3ccc(Cl)c(Cl)c3)ccc12 was read as AMPAR-TARP mod inactive.
For COc1cc(/C=C2\SC(=S)N(c3ccc(O)cc3)C2=O)cc(OC)c1OC the results were AMPAR-TARP mod inactive.
`Fc1cc2sc(N3CCOCC3)nc2c(F)c1F` gave AMPAR-TARP mod inactive and GIRK2 act inactive.
O=C(NCc1ccccc1)C(=O)NCC1(O)CCCC1 was read as AMPAR-TARP mod inactive and GIRK2 act inactive.
`Cc1ccc(-c2nn(C)c(=O)c3ccccc23)cc1CNS(C)(=O)=O` gave AMPAR-TARP mod inactive.
For CCOC(=O)c1ccc2nc(C)cc(Nc3cccc([N+](=O)[O-])c3)c2c1 the results were AMPAR-TARP mod active.
`O=C(Nc1nnc(Cc2cccs2)o1)c1cc2ccccc2oc1=O` gave AMPAR-TARP mod active and GIRK2 act inactive.
O=S(=O)(/C=C/c1ccccc1)N1CCN(c2ccc3nnc(-c4ccco4)n3n2)CC1 was read as AMPAR-TARP mod active and GIRK2 act inactive.
COc1ccc(C)cc1S(=O)(=O)Nc1ccc2c(c1)CC(=O)N2 was read as AMPAR-TARP mod inactive.
Screening CC(C)(C)N1CC(c2nc3ccccc3n2CCOc2ccc(Cl)cc2)CC1=O (stereo unspecified) returned AMPAR-TARP mod inactive.
For CCOC(=O)c1c(SCC(=O)Nc2ccc(C(=O)OC)cc2)nc(=O)[nH]c1C the results were AMPAR-TARP mod inactive and GIRK2 act inactive.
